Reference: PubChem BioAssay AID1159580 (chemical genetic matrix, 2015)
About 2,000 (36%) of roughly 5,500 compounds were called active. Inconclusive results (about 18%) are left out. Cut-off read from the data, not from the text of the source: active = normalized growth mostly below about 0.91 (no sharp cut-off); inconclusive = no clear call, values can overlap the other calls; inactive = mostly above about 0.92. This is one part of the list.

Experiment: chemical genetic growth profiling, strain panel (AID 1159580);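 note: tested at 20 µM; growth read once vehicle control cultures reached saturation at 30 °C; 1 = growth at the plate median or of vehicle wells; lower values mean less growth of the strain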
Conditions: S. cerevisiae deletion strains, growth OD
[1] = locus YJR075W, strain HOC1, stronger effect = lower value
[2] = locus YMR307W, strain GAS1, stronger effect = lower value
[3] = locus YNL153C, strain GIM3, stronger effect = lower value
[4] = locus YNL322C, strain KRE1, stronger effect = lower value

Measured: normalized growth

CCC1C2CC3C4N(C)c5ccccc5C45CC(C2C5OC(C)=O)N3C1OC(C)=O (centres undefined)
inactive: locus YAL013W, strain DEP1, stronger effect = lower value 1.01 | locus YBR021W, strain FUR4, stronger effect = lower value 1.01 | locus YBR229C, strain ROT2, stronger effect = lower value 1 | locus YCL029C, strain bik1, stronger effect = lower value 1.02 | locus YDL035C, strain GPR1, stronger effect = lower value 1.02 | locus YDL074C, strain BRE1, stronger effect = lower value 1.04 | locus YDL101C, strain DUN1, stronger effect = lower value 1.01 | locus YDL134C, strain PPH21, stronger effect = lower value 1.02 | locus YDL185W, strain tfp1, stronger effect = lower value 1.02 | locus YDL192W, strain arf1, stronger effect = lower value 1.01 | locus YDR101C, strain arx1, stronger effect = lower value 1.01 | locus YDR162C, strain NBP2, stronger effect = lower value 1.01 | locus YDR318W, strain mcm21, stronger effect = lower value 1.01 | locus YDR388W, stronger effect = lower value 1.03 | locus YDR502C, strain sam2, stronger effect = lower value 1.02 | locus YEL061C, strain CIN8, stronger effect = lower value 1.01 | locus YER110C, stronger effect = lower value 1.03 | locus YER155C, strain BEM2, stronger effect = lower value 1 | locus YER167W, strain BCK2, stronger effect = lower value 1.02 | locus YGL078C, strain dbp3, stronger effect = lower value 1 | locus YGL086W, strain mad1, stronger effect = lower value 0.997 | locus YGL248W, strain PDE1, stronger effect = lower value 1.01 | locus YGR135W, strain pre9, stronger effect = lower value 1.01 | locus YGR252W, strain gcn5, stronger effect = lower value 1.02 | locus YHR030C, strain SLT2, stronger effect = lower value 1.02 | locus YHR079C, strain IRE1 (second series), stronger effect = lower value 1 | locus YHR094C, strain hxt1, stronger effect = lower value 1.01 | locus YHR129C, strain ARP1, stronger effect = lower value 1.02 | locus YHR200W, strain rpn10, stronger effect = lower value 1.02 | locus YIL066C, strain RNR3, stronger effect = lower value 1.02 | locus YIL073C, strain SPO22, stronger effect = lower value 1.08 | locus YIL125W, strain kgd1, stronger effect = lower value 1.03 | locus YIR030C, strain dcg1, stronger effect = lower value 1.01 | locus YJL095W, strain BCK1, stronger effect = lower value 1.01 | locus YJL134W, strain LCB3, stronger effect = lower value 1.02 | locus YJL168C, strain set2, stronger effect = lower value 1.02 | locus YJL187C, strain SWE1 (second series), stronger effect = lower value 1.01 | locus YJR043C, strain POL32, stronger effect = lower value 1.01 | [1] 1.04 | locus YKL009W, strain mrt4, stronger effect = lower value 1.02 | locus YKL068W, stronger effect = lower value 1 | locus YKL085W, strain MDH1 (second series), stronger effect = lower value 0.995 | locus YKL085W, strain MDH1, stronger effect = lower value 0.995 | locus YKR001C, strain vps1, stronger effect = lower value 1.03 | locus YLR039C, strain RIC1, stronger effect = lower value 1.07 | locus YLR058C, strain SHM2, stronger effect = lower value 1.01 | locus YLR102C, strain apc9, stronger effect = lower value 1.03 | locus YLR262C, strain YPT6, stronger effect = lower value 1.09 | locus YLR268W, strain sec22, stronger effect = lower value 1.02 | locus YLR330W, strain CHS5, stronger effect = lower value 1.02 | locus YLR342W, strain FKS1 (second series), stronger effect = lower value 1.03 | locus YLR371W, strain rom2, stronger effect = lower value 1.01 | locus YLR418C, strain cdc73, stronger effect = lower value 1.04 | locus YML016C, strain PPZ1, stronger effect = lower value 1.01 | locus YML032C, strain rad52, stronger effect = lower value 1.02 | locus YML124C, strain tub3, stronger effect = lower value 1.01 | locus YMR078C, strain ctf18, stronger effect = lower value 0.999 | locus YMR223W, strain ubp8, stronger effect = lower value 1.01 | locus YMR263W, strain SAP30, stronger effect = lower value 1.01 | [2] 0.992 | locus YNL067W, strain RPL9B, stronger effect = lower value 1.02 | locus YNL128W, strain TEP1, stronger effect = lower value 1.01 | [3] 1 | locus YNL233W, strain BNI4, stronger effect = lower value 1.02 | locus YNL250W, strain rad50, stronger effect = lower value 1.01 | locus YNL271C, strain bni1, stronger effect = lower value 1.01 | locus YNL298W, strain CLA4, stronger effect = lower value 1.02 | locus YNL307C, strain MCK1, stronger effect = lower value 1.02 | [4] 1.01 | locus YNR052C, strain pop2, stronger effect = lower value 1.02 | locus YOL006C, strain TOP1, stronger effect = lower value 1.14 | locus YOL012C, strain htz1 0.814 | locus YOL147C, strain pex11, stronger effect = lower value 1.02 | locus YOR061W, strain CKA2, stronger effect = lower value 1.01 | locus YOR069W, strain VPS5, stronger effect = lower value 1.01 | locus YOR136W, strain idh2, stronger effect = lower value 1.02 | locus YOR144C, strain elg1, stronger effect = lower value 1.01 | locus YOR184W, strain ser1, stronger effect = lower value 1.01 | locus YOR316C, strain cot1, stronger effect = lower value 1.02 | locus YPL055C, strain LGE1, stronger effect = lower value 1.04 | locus YPR119W, strain clb2, stronger effect = lower value 1 | locus YPR141C, strain kar3, stronger effect = lower value 1.01 | locus YPR163C, strain tif3, stronger effect = lower value 1.02 | locus YPR167C, strain met16, stronger effect = lower value 1.01 | strain wtn01, stronger effect = lower value 1.04

CO[C@H]1CC=C2CCN3CCC4=C(CC(=O)OC4)[C@]23C1
inactive: locus YAL040C, strain CLN3, stronger effect = lower value 0.99 | locus YCL061C, strain MRC1 (second series), stronger effect = lower value 1 | locus YDR150W, strain NUM1, stronger effect = lower value 1.01 | locus YDR363W, strain ESC2, stronger effect = lower value 1.07 | locus YER002W, strain NOP16, stronger effect = lower value 1.01 | locus YGR078C, strain PAC10, stronger effect = lower value 1.01 | [1] 1.01 | [2] 0.999 | [3] 0.981 | locus YNL175C, strain NOP13, stronger effect = lower value 1.01 | locus YNL197C, strain WHI3, stronger effect = lower value 1.03 | locus YNL224C, strain SQS1, stronger effect = lower value 0.997 | [4] 0.998 | locus YOR083W, strain WHI5 (second series), stronger effect = lower value 1.06
